This is an account of results in PubChem BioAssay (Tox21).

A short description of test [1]: Nuclear factor erythroid 2-related factor 2/antioxidant responsive element (Nrf2/ARE) small molecule agonists: luciferase reporter gene qHTS assay in human keratinocytes (AID 1919969). Also: nearly all actives have a fitted effect of over 35% in size. Also: potency is read from the fitted curve at half-maximal effect. For orientation: A reporter such as luciferase makes a cellular process visible.
The target in test [2] is KiSS-1 receptor (Homo sapiens) (UniProt Q969F8). Briefly: Human kisspeptin (KISS1R) small molecule agonists, calcium flux assay in KISS1R-HEK293 cells (AID 1920064; active = well fitted activation curve with a large enough effect in the repeat runs; also: potency is read from the fitted curve at half-maximal effect). Summed up: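 Cell line: HEK293, stable human KISS1R. Dye loading 1 h at 37 C after 18 h culture. Read: kinetic fluorescence, 480/540 nm, 3 min at 1 s intervals.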
(Calcium flux is commonly read through the fluorescence of an indicator in the cells.)

Test [3] in a line: G protein-coupled receptor (GPCR) small molecule agonists, calcium flux assay: HEK293 wild type cell line counter screen (AID 1920065). Also: potency is read from the fitted curve at half-maximal effect. Summed up: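 Tox21 10K compounds, 15 concentrations each in triplicate, pin-transferred in DMSO onto dye-loaded cells; kinetic read at 480/540 nm for 3 min, 1 s intervals.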
The nature of test [4]: p53 small molecule agonists, cell-based qHTS assay with human liver microsomes: qHTS cell viability counter screen (AID 1963579). Also: nearly all actives have a fitted effect of over 45% in size. In short, it runs like this: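 In this multiplexed counter screen, the reporter plates were subsequently treated with CellTiter-Glo so that cell viability, reflected by luminescence, could be recorded for p53RE-bla cells dosed 16 h with compounds under microsomal activation (HLM and NADPH).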
(qHTS replaces the single test concentration by a dilution series.)

Test [5] is described as follows: p53 small molecule agonists, cell-based qHTS assay: qHTS cell viability counter screen (AID 1963581). Also: nearly all actives have a fitted effect of over 45% in size. In short, it runs like this:
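ATP content measured by luminescence in HCT-116 p53RE-bla cells treated 16 h at 37 C, same wells as the reporter screen.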

For test [6], the target named is 5-hydroxytryptamine receptor 2A (Homo sapiens) (UniProt P28223). Kind of test: 5-hydroxytryptamine receptor 2A (HTR2A) small molecule antagonists, cell-based qHTS assay (AID 1963586). Also: nearly all actives have a fitted effect of over 45% in size. Also: potency is read from the fitted curve at half-maximal effect. In short, it runs like this: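 CHO cells stably expressing human HTR2A were plated for 18 h at 37 C, then loaded with calcium dye for 1 h. Compounds were preincubated 5 min at room temperature before DOI (4 nM solution) was added. Kinetic fluorescence was read for 3 min.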

For test [7], the target named is Muscarinic acetylcholine receptor M1 (Homo sapiens) (UniProt P11229). Briefly: Cholinergic receptor muscarinic 1 (CHRM1) small molecule antagonists, cell-based qHTS assay (AID 1963588). Also: nearly all actives have a fitted effect of over 40% in size. Also: potency is read from the fitted curve at half-maximal effect. Summed up:
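Compounds were tested at 15 concentrations in three independent runs. Dye-loaded CHRM1-CHO cells were exposed 5 min at room temperature before stimulation by acetylcholine added at 50nM. Intracellular calcium was read kinetically on FDSS for 3 min.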

Test [8] shares this target. Kind of test: Cholinergic receptor muscarinic 1 (CHRM1) small molecule agonists, cell-based qHTS assay (AID 1963589). Also: nearly all actives have a fitted effect of over 35% in size. In short, it runs like this:
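Homogeneous fluorescence calcium flux, agonist mode. Human M1-expressing CHO cells; compound dosed at 15 concentrations, three independent runs; signal sampled every 1 sec.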

Test [9] deals with Beta-2 adrenergic receptor (Homo sapiens) (UniProt P07550). Kind of test: Adrenergic beta2 receptor (ADRB2) small molecule antagonists, cell-based qHTS assay (AID 1963592). Also: nearly all actives have a fitted effect of over 50% in size. Also: potency is read from the fitted curve at half-maximal effect. As to activity change, negative = inhibition: series mostly up to about 92 µM. Summed up:
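Assay format: CHO-ADRB2 cells, 18-20hr seeding at 37C/5% CO2, then compound plus 1nM isoproterenol agonist mix for 0.5hr RT. Homogeneous time-resolved fluorescence cAMP detection after 1hr, expressed as 665/615 nm ratio.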

For test [10] the target is unchanged. Briefly: Adrenergic beta2 receptor (ADRB2) small molecule agonists, cell-based qHTS assay (AID 1963593).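 Also: CHO cells stably overexpressing human ADRB2.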 Summed up: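 CHO cells stably over-expressing ADRB2 were plated overnight at 37C, then dosed with compounds plus a stimulation mix containing 100uM IBMX and 25uM Ro-20-1724 for 0.5hr at room temperature. cAMP was measured by HTRF competition, 1hr.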
Test [11] concerns the target D(2) dopamine receptor (Homo sapiens) (UniProt P14416). Briefly: Dopamine D2 receptor (DRD2) small molecule agonists, cell-based qHTS assay (AID 1963594). Also: nearly all actives have a fitted effect of over 35% in size. In short, it runs like this: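 HEK293 cells stably expressing human DRD2, pre-treated with PDE inhibitor Ro20-1724 (0.1 mM final) and compound 10 min at room temperature, then stimulated with NKH477 (200nM […]) for 30 min. cAMP read by HTRF (665/620 nm).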

For test [12] the target is unchanged. Kind of test: Dopamine D2 receptor (DRD2) small molecule antagonists, cell-based qHTS assay (AID 1963595; active = well fitted inhibition curve with a large enough effect in the signal ratio in the repeat runs, with a control signal flat; the % refers to the signal ratio; also: potency is read from the fitted curve at half-maximal effect). In short, it runs like this: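 HEK293 cells stably expressing DRD2, preincubated with 0.1 mM Ro20-1724 and compounds 10 min, were stimulated with 200 nM NKH477 plus 12 nM quinpirole for 30 min at room temperature; cAMP measured by HTRF (665/620 nm).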

Test [13] is described as follows: p53 small molecule agonists, cell-based qHTS assay with human liver microsomes (AID 1963577).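 Also: p53 response element beta-lactamase reporter cells with liver microsomes plus NADPH.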 In short, it runs like this:
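16 h, 37 C exposure of p53RE-bla cells to compounds with human liver microsomes and NADPH (0.5 mg/mL final each); detection via LiveBLAzer mixture, 2 h dark at room temperature.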

Test [14] is described as follows: p53 small molecule agonists, cell-based qHTS assay with rat liver microsomes (AID 1963578). Summed up:
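With rat liver microsomes and NADPH present (0.5 mg/mL final each), p53RE-bla cells are treated with compound for 16 h at 37 C. LiveBLAzer detection mixture is then applied for 2 h at room temperature in the dark.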

Test [15] in a line: p53 small molecule agonists, cell-based qHTS assay with rat liver microsomes: qHTS cell viability counter screen (AID 1963580). Also: nearly all actives have a fitted effect of over 45% in size. In short, it runs like this: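 Cytotoxicity counter screen: intracellular ATP measured by CellTiter-Glo luminescence in the same wells as the beta-lactamase reporter read, on HCT-116 p53RE-bla cells exposed 16 h at 37 C to compounds with rat liver microsomes and NADPH, each 0.5 mg/mL final.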

Test [16] concerns the target 5-hydroxytryptamine receptor 2A (Homo sapiens) (UniProt P28223). Briefly: 5-hydroxytryptamine receptor 2A (HTR2A) small molecule agonists, cell-based qHTS assay (AID 1963587). Also: nearly all actives have a fitted effect of over 30% in size. Also: potency is read from the fitted curve at half-maximal effect. In short, it runs like this: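 CHO cells stably expressing human HTR2A, plated 18 h, loaded with calcium dye 1 h at 37 C. Agonist mode: compounds added and intracellular calcium fluorescence recorded kinetically for 2 min at 1 sec intervals.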

Test [17] can be described thus: cAMP Responsive Elements (CRE) small molecule agonists, cell-based qHTS assay (AID 1963590). In short, it runs like this: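 HEK 293T cells stably bearing CRE-bla were plated at 2,000 cells per well and rested 18 h. Compounds, positive controls or DMSO were added for 3 h at 37 C. LiveBLAzer B/G substrate was then loaded for 2 h at room temperature.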
Test [18] is described as follows: p53 small molecule agonists, cell-based qHTS assay (AID 1963582; active = well fitted activation curve with a large enough effect in the signal ratio in the repeat runs, not every such curve was filed as active; the % refers to the signal ratio). In short, it runs like this:
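16 h compound exposure (37 C) of p53 response element–bla cells, preceded by 5 h recovery at 37 C/5% CO2; read-out via LiveBLAzer B/G FRET substrate, 2 h RT, fluorescence intensity.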

A short description of test [19]: cAMP Responsive Elements (CRE) small molecule antagonists, cell-based qHTS assay (AID 1963591; active = well fitted inhibition curve with a large enough effect in the signal ratio in the repeat runs, not every such curve was filed as active; the % refers to the signal ratio). Summed up:
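First, CRE-bla HEK293T cells settled 18 h at 37 C. Next, compound and 0.25 uM final NKH477 were applied for 3 h. Last, LiveBLAzer B/G substrate was loaded for 2 h at room temperature.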

SMILES strings stand for the structures. Several values for one entry are separate records, joined by “and”; a condition that tells them apart may be missing. Equal entries are not always repeated. Unmarked numbers belong to inactive results. Records with an inconclusive call do not appear. Activity calls are given as the source filed them. Unless noted, calls follow the shape of the full dose curve.
% is scaled to controls: 0 for no effect and ±100 for the full control effect.

Beta-2 adrenergic receptor (Homo sapiens), sequence (P07550 whole entry, looked up): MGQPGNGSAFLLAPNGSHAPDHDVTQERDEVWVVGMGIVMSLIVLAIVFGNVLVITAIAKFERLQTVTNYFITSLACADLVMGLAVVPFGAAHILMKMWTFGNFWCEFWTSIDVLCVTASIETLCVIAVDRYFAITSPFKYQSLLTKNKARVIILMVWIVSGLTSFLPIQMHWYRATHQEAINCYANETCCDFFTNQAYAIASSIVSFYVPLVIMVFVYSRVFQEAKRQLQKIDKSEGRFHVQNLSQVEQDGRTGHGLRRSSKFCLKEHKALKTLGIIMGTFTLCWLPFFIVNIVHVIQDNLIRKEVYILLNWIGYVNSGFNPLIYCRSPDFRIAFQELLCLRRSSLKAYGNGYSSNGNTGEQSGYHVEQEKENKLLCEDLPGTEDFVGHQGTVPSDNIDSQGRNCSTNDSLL
KiSS-1 receptor (Homo sapiens), sequence (Q969F8 whole entry, looked up): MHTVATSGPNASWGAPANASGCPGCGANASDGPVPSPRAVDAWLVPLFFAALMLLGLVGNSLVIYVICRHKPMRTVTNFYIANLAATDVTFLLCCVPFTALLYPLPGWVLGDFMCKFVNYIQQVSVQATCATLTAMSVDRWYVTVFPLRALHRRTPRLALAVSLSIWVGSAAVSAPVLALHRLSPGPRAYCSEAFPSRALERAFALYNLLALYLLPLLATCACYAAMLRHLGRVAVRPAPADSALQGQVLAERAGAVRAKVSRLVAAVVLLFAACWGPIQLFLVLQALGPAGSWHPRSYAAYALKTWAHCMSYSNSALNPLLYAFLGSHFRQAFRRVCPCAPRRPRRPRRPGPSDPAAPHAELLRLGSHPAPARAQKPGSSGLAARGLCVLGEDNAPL
Muscarinic acetylcholine receptor M1 (Homo sapiens), sequence (P11229 whole entry, looked up): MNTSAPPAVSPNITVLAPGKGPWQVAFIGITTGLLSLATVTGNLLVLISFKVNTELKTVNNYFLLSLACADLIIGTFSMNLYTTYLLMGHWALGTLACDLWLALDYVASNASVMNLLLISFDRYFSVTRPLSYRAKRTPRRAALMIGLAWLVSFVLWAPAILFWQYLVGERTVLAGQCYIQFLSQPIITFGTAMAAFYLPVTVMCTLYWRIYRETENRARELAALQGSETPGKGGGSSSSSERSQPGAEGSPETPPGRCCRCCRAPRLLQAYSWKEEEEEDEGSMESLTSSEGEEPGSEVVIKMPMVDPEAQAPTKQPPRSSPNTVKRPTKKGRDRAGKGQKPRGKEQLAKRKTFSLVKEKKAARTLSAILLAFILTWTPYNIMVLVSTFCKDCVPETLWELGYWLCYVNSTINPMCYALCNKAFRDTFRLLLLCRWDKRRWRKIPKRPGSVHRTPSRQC
D(2) dopamine receptor (Homo sapiens), sequence (P14416 whole entry, looked up): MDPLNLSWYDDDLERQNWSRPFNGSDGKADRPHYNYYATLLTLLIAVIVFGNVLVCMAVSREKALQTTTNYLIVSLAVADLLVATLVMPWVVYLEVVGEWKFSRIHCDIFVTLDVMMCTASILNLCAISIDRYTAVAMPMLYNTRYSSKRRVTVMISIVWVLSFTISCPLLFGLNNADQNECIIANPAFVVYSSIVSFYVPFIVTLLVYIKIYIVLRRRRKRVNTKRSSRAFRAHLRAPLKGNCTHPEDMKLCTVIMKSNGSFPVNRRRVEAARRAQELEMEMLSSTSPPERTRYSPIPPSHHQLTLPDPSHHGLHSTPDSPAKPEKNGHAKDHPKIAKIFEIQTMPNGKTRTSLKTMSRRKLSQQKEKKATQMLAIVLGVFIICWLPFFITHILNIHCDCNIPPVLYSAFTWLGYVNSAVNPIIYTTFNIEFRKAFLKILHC
5-hydroxytryptamine receptor 2A (Homo sapiens), sequence (P28223 whole entry, looked up): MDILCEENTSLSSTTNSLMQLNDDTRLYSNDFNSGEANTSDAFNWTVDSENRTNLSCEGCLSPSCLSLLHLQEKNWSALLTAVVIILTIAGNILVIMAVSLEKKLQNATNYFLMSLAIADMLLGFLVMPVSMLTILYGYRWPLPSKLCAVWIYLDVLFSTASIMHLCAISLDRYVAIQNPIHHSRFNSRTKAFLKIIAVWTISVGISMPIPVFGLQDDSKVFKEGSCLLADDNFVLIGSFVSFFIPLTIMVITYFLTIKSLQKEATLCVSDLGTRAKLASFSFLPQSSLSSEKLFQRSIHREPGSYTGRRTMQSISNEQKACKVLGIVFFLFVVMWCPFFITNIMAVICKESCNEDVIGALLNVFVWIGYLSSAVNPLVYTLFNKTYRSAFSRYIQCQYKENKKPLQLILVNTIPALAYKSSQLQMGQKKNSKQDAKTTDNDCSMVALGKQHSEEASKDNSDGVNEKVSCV

On to `CCN(CC)CCCC(C)Nc1ccnc2cc(Cl)ccc12` (centres undefined), for which, in test [1], the activity, positive = activation is -10.3% [at 8.39 µM] and 0.993% [at 19 µM]. Moreover, the activation in test [2] is -0.539% [at 6.97 µM] and -0.536% [at 15.8 µM]; in test [3], 0.411% [at 5.23 µM] and -0.526% [at 11.8 µM]; in test [8], -0.78% [at 6.97 µM] and -0.406% [at 15.8 µM]; in [10] it was 0.827% [at 19 µM]; in [11], -2.86% [at 8.39 µM]. The activity change, negative = cytotoxicity in test [4] was 1.38% [at 5.99 µM] and -6.37% [at 13.5 µM]; in test [5] it was -9.2% [at 5.99 µM] and -2.12% [at 13.5 µM]. Moreover, the activity, negative = inhibition in test [6] was 2.23% [at 5.62 µM] and 1.08% [at 12.7 µM]. Besides, the Potency in test [7] is 2.52 µM (active). Moreover, the activity change, negative = inhibition is 0.663% [at 8.39 µM] and -0.0752% [at 19 µM] in test [9]; -2.41% [at 8.38 µM] and 1.11% [at 18.9 µM] in test [12].

Consider `CN1CCN(CCC(=O)N2c3ccccc3Sc3ccc(C(F)(F)F)cc32)CC1`, for which the Potency result in test [1], in test [2], in test [3], in test [13], in [14] and in test [15] was “inactive” throughout. The Potency entry in [8] and in test [11] was “inactive” throughout. Moreover, the figures for the Potency in test [6], in test [7] and in [9] were 4.1 µM (active), 0.146 µM (active) and 29.8 µM (active), respectively.

Consider `Cc1ccc(Nc2nccc(N(C)c3ccc4c(C)n(C)nc4c3)n2)cc1S(N)(=O)=O`, for which the figures for the Potency in test [1] and in test [9] were 4.22 µM (active) and 26.6 µM (active), respectively. Besides, the Potency entry in test [2], in test [3], in test [6], in test [16], in test [7] and in test [8] was “inactive” each time. For the same molecule, the Potency result in test [17] and in test [12] was “inactive” each time.

With `OCCN(CCO)c1nc(N2CCCCC2)c2nc(N(CCO)CCO)nc(N3CCCCC3)c2n1`, the Potency entry in test [1], in test [9], in [11] and in [12] was “inactive” throughout. Moreover, the Potency in test [2] is 23.9 µM (active); in [3] it was 16.9 µM (active).

Consider `CN[C@H]1CC[C@@H](c2ccc(Cl)c(Cl)c2)c2ccccc21`, for which the Potency entry in test [1], in test [2], in test [3], in test [14], in test [4] and in test [15] was “inactive” in each case. Also, the Potency result in test [5], in test [18], in test [19], in [9] and in [11] was “inactive” throughout. Besides, the Potency in test [12] was 15 µM (active).

With `CC(=O)OCC(=O)[C@@]1(O)[C@H](OC(C)=O)C[C@H]2[C@@H]3CCC4=CC(=O)C=C[C@]4(C)[C@@]3(F)[C@@H](O)C[C@@]21C`, the Potency result in test [1], in test [2], in [3], in test [14], in test [4] and in test [15] was “inactive” in each case. The Potency entry in [5], in test [18], in [16], in test [7], in test [8] and in test [17] was “inactive” in each case. The Potency entry in test [19], in test [9], in test [10], in test [11] and in test [12] was “inactive” in each case.

On to `O=C(CC(=O)C(F)(F)F)c1ccccc1`, for which the Potency in test [1] was 49.2 µM (active); in test [16], 49.7 µM (active). Also, the Potency result in test [2], in test [3], in [13], in test [4], in test [5] and in test [18] was “inactive” each time. Moreover, the Potency entry in test [6], in test [7], in test [8], in [17], in test [19] and in [9] was “inactive” in each case. Besides, the Potency result in [11] and in [12] was “inactive” in each case.
